Experiment [1] in a line: NCI Yeast Anticancer Drug Screen. Data for the rad50 strain (AID 155).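 Also: 0% = growth of vehicle-only cultures of the same strain.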 The conditions noted are these: S. cerevisiae rad50 strain growth inhibition; at 50.0 µM; active compounds read high. The method in brief:
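Vehicle-treated cultures provide the reference for the growth inhibition reported for compound-exposed, repair-deficient yeast.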

Experiment [2] is described as follows: NCI Yeast Anticancer Drug Screen. Data for the mec2-1 strain (AID 157). The conditions noted are these: S. cerevisiae mec2-1 strain, at 50.0 µM, active compounds read high. The procedure, abridged:
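Using mec2-1 yeast: add compound, measure growth, express inhibition versus vehicle-treated cultures.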

Experiment [3] can be described thus: NCI Yeast Anticancer Drug Screen. Data for the sgs1 mgt1 strain (AID 161).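 Also: 0% = growth of cultures given vehicle only.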 The following applies: S. cerevisiae sgs1 mgt1 strain, at 50.0 µM, active compounds read high. The method in brief:
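Yeast cells carrying a defined DNA-repair defect were exposed to test compounds. Growth inhibition was measured relative to vehicle-treated controls.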

Experiment [4] in a line: NCI Yeast Anticancer Drug Screen. Data for the cln2 rad14 strain (AID 165).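 Also: 0% = growth equal to vehicle treated cultures.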 The following applies: S. cerevisiae cln2 rad14 strain, at 50.0 µM, active compounds read high. The procedure, abridged:
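Yeast strain cln2 rad14, bearing defects in cell cycle control and DNA repair, serves as the test system; values reflect growth inhibition compared with vehicle.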

The nature of experiment [5]: NCI Yeast Anticancer Drug Screen. Data for the bub3 strain (AID 167). The following applies: S. cerevisiae bub3 mutant strain, at 50.0 µM, active compounds read high. The method in brief:
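Mutant yeast screening strain plus compound; vehicle-treated cultures serve as the 0% inhibition reference.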

A short description of experiment [6]: NCI Yeast Anticancer Drug Screen. Data for the mlh1 rad18 strain (AID 175). The following applies: S. cerevisiae mlh1 rad18 strain growth inhibition; at 50.0 µM; active compounds read high. The procedure, abridged:
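Steps: expose repair-defective yeast to compound; measure growth; express inhibition against vehicle-treated controls.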

This is part of a sample that, as a whole, favours compounds with a hit. Of some 79,000 tested, about 15% had one in any assay. A number with no mark means an inactive call. Calls of active or inactive are those of the source. Rule as the data show it: active = growth inhibition above about 70%; inactive = the rest.

As to `CC/C=C\CCOC(=O)C1OC1c1ccccc1` (configuration not stated), the growth inhibition in experiment [1] is 8.15%; in experiment [2] it was 17.3%; in experiment [3], -8.75%; in experiment [4], 10.9%; in experiment [5] it was 0%; in experiment [6] it was 1.5%.

For `CNC(=O)NNC(=O)NC`, the growth inhibition is -45.1% in experiment [1]; -24.6% in experiment [2]; -24.6% in experiment [3]; -27.6% in experiment [4]; -15.7% in experiment [5]; -6.05% in experiment [6].

Take `O=C1C2Cc3ccccc3CN2C(=O)N1CN1CCN(CN2C(=O)C3Cc4ccccc4CN3C2=O)CC1` (configuration not stated): the growth inhibition in experiment [1] was -13.1%; in experiment [2] it was -0.05%; in experiment [3] it was -16.6%; in experiment [4], -10.9%; in experiment [5], -28.6%; in experiment [6], -5.8%.

On to `O=[N+]([O-])c1ccc(/C=C/[P+](c2ccccc2)(c2ccccc2)c2ccccc2)o1`, for which the growth inhibition in experiment [1] is 94.2% (active); in experiment [2], 97.5% (active); in experiment [3], 89.5% (active); in experiment [4], 83.5% (active); in experiment [5], 95.8% (active); in experiment [6], 93.7% (active).

With `CCOC(=O)C1=C(Nc2cccc3ccccc23)OC/C1=N\NC(=O)c1ccccc1O`, the growth inhibition in experiment [1] was 24.2%; in experiment [2], 28.6%; in experiment [3], 20.3%; in experiment [4], 14.8%; in experiment [5] it was 27.8%; in experiment [6], 12.8%.

Take `Clc1ccc(-c2nnc(-c3ccc4ccccc4c3)o2)cc1`: the growth inhibition in experiment [1] is -43%; in experiment [2], -60.8%; in experiment [3], -22.2%; in experiment [4] it was 3.1%; in experiment [5], -47.5%; in experiment [6], -25.4%.

As for `OC1CCC(C2C3CCCCC3C3CCCCC3C2C2CCC(O)CC2)CC1` (configuration not stated), the growth inhibition in experiment [1] was 94.7% (active); in experiment [2], 98.5% (active); in experiment [3], 92.5% (active); in experiment [4], 97.9% (active); in experiment [5] it was 97.2% (active); in experiment [6], 96.8% (active).

Consider `O=C(Nc1ccc([N+](=O)[O-])c2c1C(=O)c1ccccc1C2=O)c1ccccc1`, for which the growth inhibition in experiment [1] was -7.7%; in experiment [2], -12.1%; in experiment [3], -5.95%; in experiment [4] it was -43.4%; in experiment [5] it was 10.1%; in experiment [6], -2.9%.

Consider `COc1ccc(-c2nn(CCO)c(=O)c(C#N)c2-c2ccc(OC)cc2)cc1`, for which the growth inhibition in experiment [1] is 28.9%; in experiment [2], 1.3%; in experiment [3], 6.65%; in experiment [4], 7.3%; in experiment [5], 13.7%; in experiment [6] it was 5.9%.

Regarding `CC(Oc1ccccc1)C(=O)NNC(=O)OC(C)(C)C` (configuration not stated), the growth inhibition in experiment [1] was -0.3%; in experiment [2], -21.9%; in experiment [3], -10.7%; in experiment [4] it was -0.75%; in experiment [5], -18.6%; in experiment [6], 3.9%.

`O=c1oc2ccccc2c(O)c1Cc1cccc(Cc2c(O)c3ccccc3oc2=O)c1`: the growth inhibition in experiment [1] is 11.9%; in experiment [2] it was 5.05%; in experiment [3], 4.9%; in experiment [4], 9.3%; in experiment [5] it was -11.3%; in experiment [6] it was 5%.

With `O=C1OCC/C1=C\c1ccsc1`, the growth inhibition in experiment [1] was 6.4%; in experiment [2], 10.2%; in experiment [3], -6.9%; in experiment [4], -6%; in experiment [5], -8.3%; in experiment [6], -3.4%.

In the case of `CCN(CC)Cc1cc(N=Nc2ccc(-c3ccc(N)c(OC)c3)cc2OC)c2ccccc2c1O`, the growth inhibition in experiment [1] is 18.7%; in experiment [2] it was 4.35%; in experiment [3] it was 18.6%; in experiment [4], 19.8%; in experiment [5], -4.8%; in experiment [6], 27.4%.

On to `CCOC(=O)C1=CC(C)(C(=O)OCC)Nc2c(nc(SC)[nH]c2=O)N1` (configuration not stated), for which the growth inhibition was -30.9% in experiment [1]; -24.7% in experiment [2]; -14.7% in experiment [3]; 9.05% in experiment [4]; -11.8% in experiment [5]; 2.5% in experiment [6].

On to `COc1ccc2c(c1)C1(C)CCCC(C)(CO)C1CC2` (configuration not stated), for which the growth inhibition in experiment [1] is 37%; in experiment [2], -0.3%; in experiment [3], 20.2%; in experiment [4] it was 3.95%; in experiment [5], 1.4%; in experiment [6], -10.8%.

In the case of `C=CCC(CNC(C)=O)(C1=CCCCC1)c1ccccc1` (configuration not stated), the growth inhibition was 1.95% in experiment [1]; 13% in experiment [2]; 13.1% in experiment [3]; 19.8% in experiment [4]; 17.1% in experiment [5]; 12.7% in experiment [6].

Regarding `N#Cc1ccc(CCc2ccccc2)cc1`, the growth inhibition in experiment [1] was 1.2%; in experiment [2] it was -3.75%; in experiment [3], 18.6%; in experiment [4] it was 10.4%; in experiment [5], 2.95%; in experiment [6], -2.05%.

For the compound `COc1cccc(S(=O)(=O)c2c(C)cc(C)cc2C)c1`, the growth inhibition in experiment [1] is -12.7%; in experiment [2], -12.6%; in experiment [3], -12.8%; in experiment [4] it was -42%; in experiment [5] it was 1.1%; in experiment [6], -12.8%.

With `N#Cc1ccc(/C=C\c2ccc(C#N)cc2)cc1`, the growth inhibition in experiment [1] is -8.2%; in experiment [2] it was 5.05%; in experiment [3], 4.45%; in experiment [4], 6.05%; in experiment [5] it was 1.2%; in experiment [6] it was -11.1%.

Take `CC1CCCN(N=Nc2ccc(Br)cc2-c2nc(N)c3cc(Br)ccc3n2)C1` (configuration not stated): the growth inhibition in experiment [1] is 99.2% (active); in experiment [2] it was 99.2% (active); in experiment [3], 99.5% (active); in experiment [4], 98.2% (active); in experiment [5] it was 99% (active); in experiment [6], 99% (active).

`CCCCN(Cc1ccccc1)C(=O)NC(C)(C)C`: the growth inhibition was 2.15% in experiment [1]; 33.9% in experiment [2]; 8.1% in experiment [3]; 3.45% in experiment [4]; 25.8% in experiment [5]; 18.6% in experiment [6].

Turning to `O=C1c2ccccc2C2(O)Nc3cc(O)ccc3C12O` (configuration not stated), the growth inhibition in experiment [1] is -24.6%; in experiment [2] it was -23.1%; in experiment [3], -15.1%; in experiment [4], -14.1%; in experiment [5], -11.8%; in experiment [6] it was -19.6%.

The values above are taken from PubChem BioAssay (NCI).
